Data from the supplement of paper PMC10849652.
Targets with a hit are over-represented here; the source holds about 8,800 in all. About 0.5% of all pairs of compound and target were hits.

How the values were obtained:
Assay in all cases: log2 fold change, soluble protein after heating vs DMSO (PISA); higher = thermal stabilisation; K562 lysate, 10 uM; active = over 0.2 and 3.5 SD of the protein, either way, in both replicates (recomputed)
[1] = compound: CCCS(=O)(=O)Nc1ccc(F)c(C(=O)c2c[nH]c3ncc(-c4ccc(Cl)cc4)cc23)c1F [vemurafenib]
Procedure, shortened: (§1)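 Values give the log-two fold change in thermal stability against solvent controls, from duplicates. Crude K562 extract at 1 mg/mL protein, made by dounce homogenisation in PBS pH 7.4 with 1 mM MgCl2, was treated with 10 μM compound for 30 min. After 3 min heating across 48°C-58°C, aliquots were pooled, adjusted to 0.5% NP-40 at 4°C and centrifuged at 21,000xg for 90 min. The supernatant was measured by TMTpro 16plex LC-MS/MS with channel sums equalised.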

[2] = compound: CCCS(=O)(=O)Nc1ccc(F)c(C(=O)c2c[nH]c3ncc(Cl)cc23)c1F
Procedure, shortened: as §1

[3] = compound: CCN(CCCOc1ccc2c(Nc3cc(CC(=O)Nc4cccc(F)c4)[nH]n3)ncnc2c1)CCOP(=O)(O)O [barasertib]
Procedure, shortened: as §1

[4] = compound: CC[C@@H]1C(=O)N(C)c2cnc(Nc3ccc(C(=O)NC4CCN(C)CC4)cc3OC)nc2N1C1CCCC1
Procedure, shortened: as §1

[5] = compound: CC[C@@H]1C(=O)N(C)c2cnc(Nc3ccc(C(=O)N[C@H]4CC[C@H](N5CCN(CC6CC6)CC5)CC4)cc3OC)nc2N1C(C)C [volasertib]
Procedure, shortened: as §1

[6] = compound: CCn1c(C(=O)N(C2CC2)C2CC2)cc2c3c(ncn3C)c(Nc3cc(C)n(C)n3)nc21
Procedure, shortened: as §1

[7] = compound: CCn1cc(-c2ccnc3[nH]c(-c4cccc(CN(C)C)c4)cc23)c(-c2ccc(NC(=O)N(C)C)cc2)n1
Procedure, shortened: as §1

[8] = compound: CN1CCC(CNc2ccc3ncc(-c4cccc(OC(F)(F)F)c4)n3n2)CC1
Procedure, shortened: as §1

[9] = compound: CN1CCN(CCOc2cc(OC3CCOCC3)c3c(Nc4c(Cl)ccc5c4OCO5)ncnc3c2)CC1 [saracatinib]
Procedure, shortened: as §1

[10] = compound: CN1CCN(c2nc(C3=C(c4c[nH]c5ccccc45)C(=O)NC3=O)c3ccccc3n2)CC1 [sotrastaurin]
Procedure, shortened: as §1

[11] = compound: CN1CC[C@H](c2c(O)cc(O)c3c(=O)cc(-c4ccccc4Cl)oc23)[C@H](O)C1 [alvocidib]
Procedure, shortened: as §1

[12] = compound: CN1CCc2c(c3ccccc3n2Cc2ccc(C(=O)NO)cc2)C1 [Tubastatin A]
Procedure, shortened: as §1

[13] = compound: CNC(=O)C1=CC=CC=C1NC2=NC(=NC=C2Cl)NC3=C(C=C(C=C3)N4CCOCC4)OC
Procedure, shortened: as §1

[14] = compound: CNC(=O)c1ccc(Nc2ncc(C(F)(F)F)c(NCc3nccnc3N(C)S(C)(=O)=O)n2)cc1 [defactinib]
Procedure, shortened: as §1

[15] = compound: CNc1nc(-c2ccc3c(N)n[nH]c3c2)cc(N2C[C@@H](C(=O)NC3CCCCC3)CC[C@H]2C)n1
Procedure, shortened: as §1

[16] = compound: COC(=O)N[C@@H](C)CNc1nccc(-c2cn(C(C)C)nc2-c2cc(Cl)cc(NS(C)(=O)=O)c2F)n1 [encorafenib]
Procedure, shortened: as §1

[17] = compound: COC(=O)[C@H](CCSC)NC(=O)C1=C(C=C(C=C1)NC[C@H](CS)N)C2=CC=CC=C2
Procedure, shortened: as §1

[18] = compound: COc1cc(Nc2ncc3c(n2)-c2ccc(Cl)cc2C(c2c(F)cccc2OC)=NC3)ccc1C(=O)O [alisertib]
Procedure, shortened: as §1

[19] = compound: COc1cc2nc(-c3cc(F)ccc3O)nc(N[C@@H]3CNC[C@H]3C(C)(C)O)c2cc1OC
Procedure, shortened: as §1

[20] = compound: COc1cc2ncnc(Nc3ccc(F)c(Cl)c3)c2cc1OCCCN1CCOCC1 [gefitinib]
Procedure, shortened: as §1

Measured: log2 fold change

FLAD1 (UniProt Q8NFF5)
inactive: [1] -0.051 | [2] 0.022 | [3] -0.063 | [4] 0.055 | [5] -0.028 | [6] 0.01 | [7] -0.002 | [8] -0.035 | [9] -0.001 | [10] 0.075 | [11] 0.035 | [12] -0.214 | [13] 0.039 | [14] -0.008 | [15] -0.013 | [16] 0.031 | [17] 0.137 | [18] -0.025 | [19] -0.013 | [20] -0.042

EBP (UniProt Q15125)
Chain of UniProt Q15125 (Q15125 whole entry, looked up): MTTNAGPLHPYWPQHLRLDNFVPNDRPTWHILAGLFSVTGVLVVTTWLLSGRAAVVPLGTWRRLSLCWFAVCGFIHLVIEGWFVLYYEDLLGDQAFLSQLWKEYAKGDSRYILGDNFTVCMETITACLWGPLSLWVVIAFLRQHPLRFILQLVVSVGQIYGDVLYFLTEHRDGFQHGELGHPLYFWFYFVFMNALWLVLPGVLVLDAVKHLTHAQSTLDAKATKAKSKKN
active: [15] 0.291
inactive: [1] 0.056 | [2] 0.024 | [3] 0.069 | [4] 0.071 | [5] 0.038 | [6] -0.024 | [7] -0.354 | [8] 0.044 | [9] 0.135 | [10] -0.103 | [11] -0.003 | [12] 0.004 | [13] 0.087 | [14] 0.028 | [16] 0.005 | [17] -0.016 | [18] -0.036 | [19] 0.048 | [20] 0.04

EXOC2 (UniProt Q96KP1)
Chain of UniProt Q96KP1 (Q96KP1 whole entry, looked up): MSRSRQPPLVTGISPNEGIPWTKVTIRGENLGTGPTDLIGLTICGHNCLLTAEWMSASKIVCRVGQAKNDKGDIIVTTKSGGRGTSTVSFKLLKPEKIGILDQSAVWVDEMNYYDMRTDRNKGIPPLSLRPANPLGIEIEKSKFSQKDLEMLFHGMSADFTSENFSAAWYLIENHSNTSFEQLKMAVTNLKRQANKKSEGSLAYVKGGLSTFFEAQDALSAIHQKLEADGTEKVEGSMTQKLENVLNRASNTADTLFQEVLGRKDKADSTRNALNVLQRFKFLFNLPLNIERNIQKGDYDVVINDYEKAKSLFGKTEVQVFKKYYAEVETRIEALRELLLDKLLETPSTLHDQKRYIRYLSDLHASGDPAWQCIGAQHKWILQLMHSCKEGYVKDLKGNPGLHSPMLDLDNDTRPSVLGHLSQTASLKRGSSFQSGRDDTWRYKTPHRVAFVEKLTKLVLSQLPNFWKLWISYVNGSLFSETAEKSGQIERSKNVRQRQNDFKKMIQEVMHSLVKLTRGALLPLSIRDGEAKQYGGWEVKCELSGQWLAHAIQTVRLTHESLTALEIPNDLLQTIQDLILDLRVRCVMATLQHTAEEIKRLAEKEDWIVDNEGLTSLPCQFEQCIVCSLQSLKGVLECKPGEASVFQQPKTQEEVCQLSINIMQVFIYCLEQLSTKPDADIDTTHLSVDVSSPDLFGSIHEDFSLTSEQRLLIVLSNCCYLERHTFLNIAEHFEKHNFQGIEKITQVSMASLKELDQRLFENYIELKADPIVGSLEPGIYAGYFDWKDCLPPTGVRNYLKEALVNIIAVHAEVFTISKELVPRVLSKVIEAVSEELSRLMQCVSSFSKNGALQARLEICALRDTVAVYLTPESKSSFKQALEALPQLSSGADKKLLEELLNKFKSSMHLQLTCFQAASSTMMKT
inactive: [1] 0.018 | [2] 0.109 | [3] 0.041 | [4] -0.028 | [5] -0.043 | [6] 0.031 | [7] 0.017 | [8] -0.094 | [9] 0.034 | [10] 0.049 | [11] 0.025 | [12] -0.107 | [13] -0.012 | [14] 0.046 | [15] -0.048 | [16] 0.031 | [17] 0.027 | [18] 0 | [19] 0.007 | [20] 0.005

EIF2D (UniProt P41214)
Chain of UniProt P41214 (P41214 whole entry, looked up): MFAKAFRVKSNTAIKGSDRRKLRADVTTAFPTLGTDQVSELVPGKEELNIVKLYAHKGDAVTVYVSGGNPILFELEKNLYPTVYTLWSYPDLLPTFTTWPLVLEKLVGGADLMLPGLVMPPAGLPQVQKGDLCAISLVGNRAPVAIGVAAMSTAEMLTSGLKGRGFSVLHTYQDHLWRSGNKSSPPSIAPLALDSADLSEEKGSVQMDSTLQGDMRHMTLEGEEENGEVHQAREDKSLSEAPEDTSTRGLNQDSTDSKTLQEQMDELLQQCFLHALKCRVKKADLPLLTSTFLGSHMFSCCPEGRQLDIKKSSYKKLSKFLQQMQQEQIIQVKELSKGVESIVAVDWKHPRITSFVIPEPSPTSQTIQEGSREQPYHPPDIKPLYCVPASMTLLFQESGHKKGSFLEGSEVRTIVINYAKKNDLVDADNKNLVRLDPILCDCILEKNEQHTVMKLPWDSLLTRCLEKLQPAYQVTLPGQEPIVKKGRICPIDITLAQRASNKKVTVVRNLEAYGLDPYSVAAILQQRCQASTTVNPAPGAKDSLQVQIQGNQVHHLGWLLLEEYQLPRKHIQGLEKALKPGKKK
inactive: [1] 0.041 | [2] 0.024 | [3] 0.017 | [4] -0.074 | [5] -0.052 | [6] 0.001 | [7] -0.02 | [8] -0.071 | [9] -0.002 | [10] 0.026 | [11] 0.017 | [12] -0.083 | [13] 0.003 | [14] 0.033 | [15] -0.024 | [16] -0.014 | [17] 0.164 | [18] 0.013 | [19] -0.018 | [20] -0.031

ERI1 (UniProt Q8IV48)
inactive: [1] 0.01 | [2] 0.01 | [3] 0.008 | [4] -0.018 | [5] -0.023 | [6] -0.008 | [7] 0.065 | [8] -0.112 | [9] -0.006 | [10] 0.034 | [11] 0.008 | [12] 0 | [13] 0.026 | [14] 0.004 | [15] -0.021 | [16] 0.025 | [17] 0.118 | [18] -0.015 | [19] -0.02 | [20] -0.007

FUBP3 (UniProt Q96I24)
inactive: [1] -0.007 | [2] 0.019 | [3] 0.048 | [4] 0.046 | [5] -0.032 | [6] 0.042 | [7] 0.028 | [8] -0.012 | [9] 0.03 | [10] -0.077 | [11] 0.008 | [12] -0.101 | [13] -0.033 | [14] 0.005 | [15] -0.05 | [16] 0.065 | [17] -0.146 | [18] 0.048 | [19] 0.001 | [20] -0.033

EPRS (UniProt P07814)
inactive: [1] 0.01 | [2] -0.001 | [3] 0.001 | [4] -0.077 | [5] -0.068 | [6] 0.024 | [7] -0.025 | [8] -0.035 | [9] 0.014 | [10] 0.02 | [11] 0.012 | [12] -0.11 | [13] 0.002 | [14] 0.003 | [15] -0.015 | [16] -0.004 | [17] 0.107 | [18] 0.015 | [19] -0.01 | [20] -0.032

ECH1 (UniProt Q13011)
active: [8] 0.348 | [10] 0.608 | [12] 0.309
inactive: [1] -0.003 | [2] -0.025 | [3] -0.008 | [4] -0.019 | [5] 0.041 | [6] -0.007 | [7] -0.07 | [9] -0.047 | [11] 0.017 | [13] -0.028 | [14] 0.004 | [15] -0.004 | [16] -0.033 | [17] -0.024 | [18] -0.01 | [19] 0.047 | [20] -0.001

FKBP8 isoform 2 (UniProt Q14318)
Chain of UniProt Q14318 (Q14318 whole entry, looked up): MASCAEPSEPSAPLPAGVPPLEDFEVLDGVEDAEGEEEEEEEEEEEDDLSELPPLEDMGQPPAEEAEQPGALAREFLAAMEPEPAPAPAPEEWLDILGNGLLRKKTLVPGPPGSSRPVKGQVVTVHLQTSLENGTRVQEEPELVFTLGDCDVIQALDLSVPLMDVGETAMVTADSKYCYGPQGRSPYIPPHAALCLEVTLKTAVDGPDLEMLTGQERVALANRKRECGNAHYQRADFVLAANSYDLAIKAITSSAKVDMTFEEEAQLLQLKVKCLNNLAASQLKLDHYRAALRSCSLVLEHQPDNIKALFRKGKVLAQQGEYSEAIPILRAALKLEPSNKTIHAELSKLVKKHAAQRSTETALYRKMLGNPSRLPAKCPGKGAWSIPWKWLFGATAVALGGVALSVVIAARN
inactive: [1] -0.037 | [2] -0.01 | [3] 0.366 | [4] -0.045 | [5] 0.005 | [6] -0.029 | [7] 0.033 | [8] -0.084 | [9] -0.022 | [10] 0.006 | [11] 0.004 | [12] -0.123 | [13] 0.02 | [14] 0.024 | [15] -0.018 | [16] 0.009 | [17] 0.112 | [18] 0.027 | [19] 0.001 | [20] 0.01

FDX2 (UniProt Q6P4F2)
inactive: [1] 0.022 | [2] -0.011 | [3] 0.166 | [4] 0.069 | [5] 0.038 | [6] -0.047 | [7] -0.264 | [8] -0.003 | [9] -0.122 | [10] -0.027 | [11] -0.016 | [12] 0.093 | [13] -0.001 | [14] -0.017 | [15] -0.478 | [16] -0.33 | [17] -0.313 | [18] 0.07 | [19] -0.021 | [20] -0.041

ENO1, A0A2R8YEM5
active: [7] -0.44 | [8] 0.325
inactive: [1] -0.03 | [2] -0.017 | [3] -0.056 | [4] 0.008 | [5] 0.004 | [6] -0.04 | [9] 0.031 | [10] -0.011 | [11] -0.256 | [12] 0.104 | [13] 0.021 | [14] 0.043 | [15] 0.002 | [16] 0.031 | [17] -0.035 | [18] 0.006 | [19] -0.001 | [20] 0.035

FMNL1 isoform 3 (UniProt O95466)
Chain of UniProt O95466 (O95466 whole entry, looked up): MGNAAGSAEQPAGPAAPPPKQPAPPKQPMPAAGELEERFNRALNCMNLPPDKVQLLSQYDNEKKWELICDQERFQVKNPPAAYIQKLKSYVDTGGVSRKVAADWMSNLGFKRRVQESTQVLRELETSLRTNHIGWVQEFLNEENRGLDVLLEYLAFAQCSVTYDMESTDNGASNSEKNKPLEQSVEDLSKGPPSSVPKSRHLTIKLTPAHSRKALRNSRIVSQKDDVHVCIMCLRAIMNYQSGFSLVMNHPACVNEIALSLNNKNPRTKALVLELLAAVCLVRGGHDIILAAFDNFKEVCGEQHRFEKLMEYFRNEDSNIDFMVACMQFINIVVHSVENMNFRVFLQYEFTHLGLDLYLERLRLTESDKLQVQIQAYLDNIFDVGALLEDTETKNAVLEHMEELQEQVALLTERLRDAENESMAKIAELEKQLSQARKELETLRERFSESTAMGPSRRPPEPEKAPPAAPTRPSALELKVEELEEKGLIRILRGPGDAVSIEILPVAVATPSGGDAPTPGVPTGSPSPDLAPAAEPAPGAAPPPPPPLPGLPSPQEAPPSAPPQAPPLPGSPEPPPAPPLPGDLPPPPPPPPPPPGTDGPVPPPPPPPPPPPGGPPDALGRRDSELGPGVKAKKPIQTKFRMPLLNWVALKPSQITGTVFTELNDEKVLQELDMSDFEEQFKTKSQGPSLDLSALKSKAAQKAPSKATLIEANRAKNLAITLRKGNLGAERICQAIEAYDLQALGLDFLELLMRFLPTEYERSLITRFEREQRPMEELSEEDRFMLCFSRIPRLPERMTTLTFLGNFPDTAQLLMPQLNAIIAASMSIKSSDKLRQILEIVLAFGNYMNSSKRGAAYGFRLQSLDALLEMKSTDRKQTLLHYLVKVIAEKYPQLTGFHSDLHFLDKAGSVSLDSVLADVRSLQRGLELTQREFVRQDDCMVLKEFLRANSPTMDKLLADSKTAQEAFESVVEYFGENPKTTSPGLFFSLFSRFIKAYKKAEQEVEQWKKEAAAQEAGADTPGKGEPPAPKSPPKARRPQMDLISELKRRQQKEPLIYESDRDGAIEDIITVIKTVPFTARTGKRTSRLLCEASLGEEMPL
inactive: [1] 0.022 | [2] -0.008 | [3] -0.002 | [4] 0.028 | [5] -0.088 | [6] -0.035 | [7] 0.026 | [8] -0.032 | [9] 0.007 | [10] -0.006 | [11] 0.011 | [12] -0.053 | [13] 0.015 | [14] 0.021 | [15] 0.015 | [16] 0.093 | [17] 0.018 | [18] 0.029 | [19] 0.044 | [20] -0.061

ENO1 isoform 2 (UniProt P06733)
inactive: [1] 0.02 | [2] -0.005 | [3] -0.09 | [4] 0.073 | [5] 0.004 | [6] -0.021 | [7] -0.263 | [9] 0.01 | [10] 0.01 | [11] -0.174 | [12] 0.085 | [13] -0.13 | [14] -0.001 | [15] 0.009 | [16] 0.033 | [17] -0.033 | [18] 0.022 | [19] -0.004 | [20] -0.015
active: [8] 0.269

FASTKD2 (UniProt Q9NYY8)
Chain of UniProt Q9NYY8 (Q9NYY8 whole entry, looked up): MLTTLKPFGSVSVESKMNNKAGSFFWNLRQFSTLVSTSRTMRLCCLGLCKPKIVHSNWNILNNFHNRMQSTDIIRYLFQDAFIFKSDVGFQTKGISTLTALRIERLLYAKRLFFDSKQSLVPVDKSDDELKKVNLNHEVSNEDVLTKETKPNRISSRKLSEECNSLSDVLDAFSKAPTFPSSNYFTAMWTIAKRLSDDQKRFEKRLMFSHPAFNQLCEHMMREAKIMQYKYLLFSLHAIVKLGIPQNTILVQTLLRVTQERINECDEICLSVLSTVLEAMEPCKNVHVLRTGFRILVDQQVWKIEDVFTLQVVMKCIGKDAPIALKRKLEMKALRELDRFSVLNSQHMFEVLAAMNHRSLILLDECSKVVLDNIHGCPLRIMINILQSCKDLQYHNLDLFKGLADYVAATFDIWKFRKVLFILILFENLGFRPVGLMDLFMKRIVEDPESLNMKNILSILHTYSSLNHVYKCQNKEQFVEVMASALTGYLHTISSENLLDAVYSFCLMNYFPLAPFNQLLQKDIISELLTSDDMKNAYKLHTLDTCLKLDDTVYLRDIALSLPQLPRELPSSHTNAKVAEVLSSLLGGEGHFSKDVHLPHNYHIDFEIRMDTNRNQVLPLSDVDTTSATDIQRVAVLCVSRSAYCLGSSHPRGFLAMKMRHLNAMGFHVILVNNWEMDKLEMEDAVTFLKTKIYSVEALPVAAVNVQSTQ
inactive: [1] -0.014 | [2] -0.002 | [3] 0.037 | [4] 0.004 | [5] -0.036 | [6] 0.011 | [7] -0.072 | [8] 0.03 | [9] 0.012 | [10] 0.014 | [11] 0.014 | [12] -0.065 | [13] 0.016 | [14] 0.056 | [15] 0.036 | [16] -0.016 | [17] -0.004 | [18] 0.021 | [19] -0.033 | [20] 0.021

EDC3 (UniProt Q96F86)
Chain of UniProt Q96F86 (Q96F86 whole entry, looked up): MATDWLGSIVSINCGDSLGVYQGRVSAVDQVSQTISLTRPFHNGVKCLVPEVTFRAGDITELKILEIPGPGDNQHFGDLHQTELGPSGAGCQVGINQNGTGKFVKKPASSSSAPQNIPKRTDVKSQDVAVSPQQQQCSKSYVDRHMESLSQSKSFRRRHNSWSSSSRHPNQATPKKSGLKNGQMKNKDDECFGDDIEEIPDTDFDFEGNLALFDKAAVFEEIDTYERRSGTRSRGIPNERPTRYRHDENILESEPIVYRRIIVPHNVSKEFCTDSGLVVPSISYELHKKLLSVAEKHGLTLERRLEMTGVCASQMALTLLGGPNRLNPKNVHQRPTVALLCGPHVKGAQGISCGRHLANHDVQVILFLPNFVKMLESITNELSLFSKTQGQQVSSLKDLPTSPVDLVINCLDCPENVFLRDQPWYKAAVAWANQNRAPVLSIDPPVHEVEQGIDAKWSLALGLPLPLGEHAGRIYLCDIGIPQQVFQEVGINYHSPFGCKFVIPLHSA
inactive: [1] -0.011 | [2] 0.019 | [3] -0.01 | [4] 0.066 | [5] -0.016 | [6] -0.012 | [7] -0.017 | [8] -0.043 | [9] 0.006 | [10] 0.018 | [11] -0.045 | [12] -0.1 | [13] 0.003 | [14] 0.009 | [15] 0.038 | [16] 0.019 | [17] -0.071 | [18] 0.025 | [19] -0.02 | [20] -0.042

GALNT2 (UniProt Q10471)
Chain of UniProt Q10471 (Q10471 whole entry, looked up): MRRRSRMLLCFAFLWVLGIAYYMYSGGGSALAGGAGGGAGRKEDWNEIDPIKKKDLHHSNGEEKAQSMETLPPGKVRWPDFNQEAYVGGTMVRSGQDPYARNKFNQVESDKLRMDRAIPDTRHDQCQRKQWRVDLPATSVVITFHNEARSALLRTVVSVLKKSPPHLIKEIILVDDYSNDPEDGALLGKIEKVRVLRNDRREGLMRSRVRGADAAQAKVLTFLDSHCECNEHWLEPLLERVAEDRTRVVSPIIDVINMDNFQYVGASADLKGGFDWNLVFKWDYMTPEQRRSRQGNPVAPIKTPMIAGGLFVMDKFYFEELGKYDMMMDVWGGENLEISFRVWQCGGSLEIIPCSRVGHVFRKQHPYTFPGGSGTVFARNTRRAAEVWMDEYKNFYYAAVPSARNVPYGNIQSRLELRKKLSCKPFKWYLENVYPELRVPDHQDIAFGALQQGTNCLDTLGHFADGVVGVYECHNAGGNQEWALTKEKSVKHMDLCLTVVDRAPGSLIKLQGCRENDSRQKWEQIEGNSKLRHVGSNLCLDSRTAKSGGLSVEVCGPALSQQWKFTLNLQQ
inactive: [1] 0.013 | [2] 0.014 | [3] 0.003 | [4] -0.014 | [5] 0.002 | [6] 0.042 | [7] 0.065 | [8] 0.035 | [9] -0.004 | [10] 0.016 | [11] -0.069 | [12] 0.073 | [13] -0.004 | [14] 0.008 | [15] -0.057 | [16] 0.048 | [17] -0.047 | [18] 0.028 | [19] -0.021 | [20] -0.021
